# In the library only some 4.3% were active in any assay of this set; here they are far more common.
# esBAF inh: SWI/SNF esBAF complex inhibition; mouse ES cells, Bmi1-luciferase knock-in reporter, 24 h; 100% = twice the neutral-well signal; reporter increase, % at 12.5 µM; hit rate 2% among 350,000; in the data active = activation above about 40%; inconclusive = no clear call, values can overlap the other calls;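 note: a rise in the Bmi1 reporter signal indicates esBAF inhibition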
# SMARCA2 act: increases SMARCA2 function in MMTV reporter cells | MG213 cells, MMTV-luciferase reporter, dexamethasone, overnight | activation, % at 9.1 µM | hit rate 1% among 370,000; in the data active = activation above about 7.8%
# AF4-AF9 inh: inhibitors of human MLL-AF4/AF9 interaction | hit rate 0.47% among 350,000 | inhibition, % at 10 µM | AlphaScreen, biotin-AF4 peptide binding to FLAG-AF9 | P42568 | AID 651704;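 active = every replicate reaching a set inhibition limit, whatever the replicate mean, cut at about 25% in these data; inconclusive = mean inhibition reaches that limit but some replicates miss it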
# Target sequence (P42568 whole entry, looked up): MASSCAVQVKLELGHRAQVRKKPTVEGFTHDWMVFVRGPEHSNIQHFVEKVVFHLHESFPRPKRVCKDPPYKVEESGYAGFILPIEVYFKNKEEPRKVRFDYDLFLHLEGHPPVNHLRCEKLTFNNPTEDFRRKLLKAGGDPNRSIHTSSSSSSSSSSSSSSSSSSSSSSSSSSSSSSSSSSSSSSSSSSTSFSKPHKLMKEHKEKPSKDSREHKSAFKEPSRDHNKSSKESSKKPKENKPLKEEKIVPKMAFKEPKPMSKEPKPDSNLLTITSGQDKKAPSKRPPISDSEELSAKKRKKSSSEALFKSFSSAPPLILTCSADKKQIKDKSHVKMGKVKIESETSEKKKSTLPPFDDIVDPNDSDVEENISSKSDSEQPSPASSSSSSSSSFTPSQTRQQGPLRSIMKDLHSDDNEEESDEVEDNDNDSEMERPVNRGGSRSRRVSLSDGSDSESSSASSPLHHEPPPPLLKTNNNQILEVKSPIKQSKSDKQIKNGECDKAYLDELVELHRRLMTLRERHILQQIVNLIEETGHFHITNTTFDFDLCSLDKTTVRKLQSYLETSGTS
# MITF TRPM1 HTS: increases MITF-driven TRPM1 promoter luciferase signal; SK-MEL-5 TRPM1-promoter luciferase, 24 h; % of positive control, neutral wells = 0; activation, % at 12.5 µM; hit rate 0.75% among 300,000;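 active = mean activation of at least 80% with every replicate also reaching 80%; inconclusive = mean reaches 80% but some replicate falls short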
# FGF22 binding: binders of recombinant human FGF22 by thermal shift; hit rate 1.5% among 340,000; activity (Tm shift, normalised), % at 9.99 µM; Q9HCT0; SYPRO orange fluorescence; percent of sucrose octasulfate shift, DMSO zero;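 active = mean Tm shift, scaled 0 neutral to 100 positive control, at about 1.3% or above, every replicate too, limit read from the data; inconclusive = no clear call, values can overlap the other calls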
# Wnt act: Wnt/beta-catenin pathway activation; Wnt/beta-catenin reporter cell assay, activator, plate reader; activation, % at 9.35 µM; hit rate 1.2% among 300,000; AID 743398; in the data active = activation above about 30%, passing the limit was not always enough; inconclusive = no clear call, values can overlap the other calls
# A number is an active result; i = inactive; ? = inconclusive; nt = no result shown.
SMILES,esBAF inh,SMARCA2 act,AF4-AF9 inh,MITF TRPM1 HTS,FGF22 binding,Wnt act
COC(=O)/C(C#N)=C/c1c[nH]c2ccccc12,nt,i,i,i,i,i
Cc1ccc(NC(=O)c2ccc(F)cc2)nc1,nt,i,i,i,i,51
COc1ccc(N/C=C\C(=O)c2ccc(Br)cc2)cc1OC,nt,i,nt,i,nt,i
C[C@@H]1CCCCO[C@H](CN(C)C(=O)Nc2cccc3ccccc23)[C@H](C)CN([C@@H](C)CO)C(=O)c2cc(NC(=O)CCC(F)(F)F)ccc2O1,45.5,nt,nt,nt,i,nt
COc1ccc(CN(C)C[C@@H]2Oc3c(NC(=O)C4CC4)cccc3C(=O)N([C@H](C)CO)C[C@H]2C)cc1,i,nt,i,nt,i,nt
NC(=O)c1ccsc1NC(=O)COc1ccccc1,64.5,nt,i,i,i,i
O=C(C[C@@H]1C[C@@H]2c3cc(NS(=O)(=O)c4ccc(F)cc4)ccc3O[C@@H]2[C@@H](CO)O1)NCc1cc(F)ccc1F,i,nt,i,nt,i,nt
Cc1noc(C)c1NC(=O)N(C)C[C@H]1OCCCC[C@@H](C)Oc2ccc(NC(=O)c3ccncc3)cc2C(=O)N([C@H](C)CO)C[C@H]1C,i,nt,i,nt,i,nt
O=C(C1=C(O)C(=O)N(c2nc3ccc(Cl)cc3s2)C1c1ccco1)c1ccco1 (stereo unspecified),?,i,i,i,nt,33
CCC(=O)N(C)C[C@@H]1Oc2cc(C#Cc3ccccn3)ccc2S(=O)(=O)N([C@@H](C)CO)C[C@H]1C,i,nt,i,nt,i,nt
NC(=O)c1oc2ccccc2c1NC(=O)c1nc2ccccc2s1,63,i,nt,i,nt,nt
C/C(=N\NC(=O)c1cccnc1)c1cccc([N+](=O)[O-])c1,nt,i,i,i,43,i
Cc1ccc(Nc2nc3ccccc3s2)cc1,nt,i,i,i,1.5,i
CSc1nc2ccc3nc(NC(=O)C4COc5ccccc5O4)sc3c2s1 (stereo unspecified),i,i,i,i,i,i
C[C@@H]1CCC(=O)N(C[C@@H](C)CSc2ccc(Br)cc2)CC1,i,i,i,i,43,i
COc1ccc(C(=O)N/C(=C\c2cc(OC)c(OC)cc2[N+](=O)[O-])C(=O)NCC(=O)O)cc1,nt,i,i,i,43.2,i
O=C(Nc1cc(-c2ccccc2)cs1)c1ccco1,67,i,i,110,i,44
Cc1cccc(S(=O)(=O)N2C[C@H]3[C@@H](c4ccccc42)[C@@H](CO)N3C(=O)C2CC2)c1,i,nt,i,nt,i,nt
CC(C)N1CCN(c2ccc(OC[C@H]3CO[C@](Cn4cncn4)(c4ccc(Cl)cc4Cl)O3)cc2)CC1,i,i,36.2,i,i,i
Cc1c(NC(=O)CSc2ccc(Cl)cc2)c(=O)n(-c2ccccc2)n1C,nt,i,i,i,43.8,i
COc1ccc(CCNC(=O)CN(c2cccc([N+](=O)[O-])c2)S(C)(=O)=O)cc1OC,nt,i,i,i,i,i
C#CCOCCOCCOCCNc1nc(N2CCN(C(=O)C([C@@H](C)O)n3cc([C@@H](N)CCCCN)nn3)CC2)nc(N2CCN(C(=O)[C@H](CCCCN)n3cc([C@@H](N)[C@H](C)CC)nn3)CC2)n1 (stereo partly specified),i,i,59,i,i,i
O=C(N/N=C/c1ccnc2ccccc12)c1ccccc1O,55,i,i,i,i,i
CN(C)C(/C=C/Nc1ccc(O)cc1)=C(C#N)C#N,nt,i,i,i,43.7,i
Cc1cc(C)c(NC(=O)c2ccccc2CCc2ccccc2)c(C)c1,i,i,nt,i,nt,i
SMILES,esBAF inh,SMARCA2 act,AF4-AF9 inh,MITF TRPM1 HTS,FGF22 binding,Wnt act
Cc1ccc(-c2ccc3c(c2)O[C@H](CN(C)S(C)(=O)=O)[C@H](C)CN([C@@H](C)CO)S3(=O)=O)cc1,i,nt,i,nt,i,nt
Cc1cccc(/C=C/c2ccccc2)n1,51,i,i,nt,i,46
C[C@@H]1CN([C@H](C)CO)S(=O)(=O)c2ccc(-c3cncnc3)cc2O[C@@H]1CN(C)C(=O)c1cccc(F)c1,i,nt,i,nt,i,nt
CCOC(=O)C1=C(Nc2ccc(OC)cc2)OCC1=O,nt,i,i,nt,i,36
O=C(Cc1cccc2ccccc12)NN1C(=O)CSC1=S,nt,i,i,i,44,i
CCOC(=O)c1oc2cccc(O)c2c1C,48.3,i,nt,nt,nt,nt
C[C@H](CO)N1C[C@H](C)[C@@H](CN(C)Cc2ccncc2)OCCCC[C@H](C)Oc2ccc(NC(=O)c3ccccc3)cc2C1=O,i,nt,i,nt,i,nt
CCCCC(=O)c1c(O)c2ccccc2oc1=O,59,i,nt,i,nt,nt
O=C(/C=C/c1ccccc1)c1ccccc1,i,i,i,i,i,i
COc1cccc(-c2csc(NC(=O)C3CC3)n2)c1,61,i,i,120,i,?
COc1ccc(S(=O)(=O)N(C)C[C@@H]2Oc3ccc(NC(=O)Nc4c(C)noc4C)cc3CC(=O)N([C@H](C)CO)C[C@@H]2C)cc1,i,nt,i,nt,i,nt
O=C(O)c1cccc2cc(-c3ccccc3)oc(=O)c12,i,i,i,nt,i,i
CCOc1nc(NCc2ccco2)nc(Nc2ccccc2F)n1,67,i,nt,i,nt,nt
COc1ccc(-c2csc(NC(=O)c3ccco3)n2)cc1,65,i,nt,83,nt,i
Cc1c(C(=O)Oc2cccc3ccccc23)cnn1-c1ccccc1,45,i,nt,i,nt,nt
Cc1ccc(C(=O)COC(=O)C2CCC2)cc1,i,nt,nt,i,nt,nt
c1cncc(-c2csc(NCc3ccco3)n2)c1,nt,i,nt,i,nt,i
N#CC1=C(SCC(=O)NCc2ccccc2)NC(=O)CC1c1ccco1 (stereo unspecified),i,i,nt,i,nt,nt
CCOc1ccc(N=C2NC(=O)S/C2=C\c2ccc(N(C)C)cc2)cc1,50.4,i,nt,nt,nt,nt
c1ccc(C2=Nc3c(ccc4ccccc34)C(c3ccncc3)=NN2)cc1,nt,i,34.4,i,i,i
O=C(CSCc1ccc(F)cc1)Nc1ccc(F)cc1,nt,i,i,i,i,nt
C[C@H]1CN([C@@H](C)CO)C(=O)Cc2cc(N(C)C)ccc2O[C@H]1CN(C)Cc1ccc(-c2ccccc2)cc1,i,nt,44,nt,i,nt
O=C(Nc1ccc2nsnc2c1)N1CCCCC1,i,i,nt,i,nt,i
Cn1ccnc1SCC(=O)c1c[nH]c2ccccc12,i,i,i,i,i,55.3
C=CCn1c(C)cc(C2=NNC(=Nc3ccc(C)cc3)SC2)c1C,nt,i,i,i,43.1,nt
SMILES,esBAF inh,SMARCA2 act,AF4-AF9 inh,MITF TRPM1 HTS,FGF22 binding,Wnt act
CCOc1ccc(/C(O)=C2/C(=O)C(=O)N(CCCn3ccnc3)C2c2cccs2)cc1Cl (stereo unspecified),56,i,nt,nt,nt,i
CC(C)NC(=O)N1CC[C@@H]2[C@H]1c1cc(C#Cc3cccnc3)ccc1N(C)[C@@H]2CO,i,nt,nt,nt,nt,nt
Cc1ccc(NC(=O)c2ccc3[nH]c(=O)c(=O)[nH]c3c2)nc1,i,i,i,i,i,i
CN1C(=O)c2cc(NC(=O)Nc3ccccc3Cl)ccc2OC[C@@H]2O[C@@H](CC(=O)NCCCN3CCOCC3)CC[C@@H]21,i,nt,i,nt,i,nt
O=C(Nc1ccc(-c2nc3c(ccc4ccccc43)o2)cc1)c1ccco1,50,i,i,i,i,i
Oc1ccc(-c2csc(Nc3ccc4c(c3)OCO4)n2)c(O)c1,i,i,nt,i,i,46
COc1ccc(OCCNC2CCCC2)cc1,nt,i,i,i,i,i

# Source: PubChem BioAssay (several laboratories)
